Data taken from the supplement of paper PMC10849652.
Of roughly 8,800 targets only a part is listed; those with a hit were picked by preference. About 0.5% of all pairs of compound and target were hits. A number with no mark means an inactive call.

Experiments:
Test in all cases: log2 fold change, soluble protein after heating vs DMSO (PISA); higher = thermal stabilisation; K562 lysate, 10 uM; active = over 0.2 and 3.5 SD of the protein, either way, in both replicates (recomputed)
vemurafenib = compound: CCCS(=O)(=O)Nc1ccc(F)c(C(=O)c2c[nH]c3ncc(-c4ccc(Cl)cc4)cc23)c1F [vemurafenib]
How it was run: (§1)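 Pellets of K562 cells were dounce-homogenised in PBS pH 7.4 with 1 mM MgCl2, and the crude extract was held at 1 mg/mL protein for a 30 min treatment with 10 μM compound. Aliquots were heated for 3 min over 48°C-58°C and pooled before NP-40 was added to 0.5% at 4°C. The supernatant from 21,000xg for 90 min was quantified by TMTpro 16plex LC-MS/MS with channel sums equalised. Values are reported from duplicates as log-two fold change in thermal stability relative to solvent controls.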

[1] = compound: CCCS(=O)(=O)Nc1ccc(F)c(C(=O)c2c[nH]c3ncc(Cl)cc23)c1F
How it was run: as §1

barasertib = compound: CCN(CCCOc1ccc2c(Nc3cc(CC(=O)Nc4cccc(F)c4)[nH]n3)ncnc2c1)CCOP(=O)(O)O [barasertib]
How it was run: as §1

[2] = compound: CC[C@@H]1C(=O)N(C)c2cnc(Nc3ccc(C(=O)NC4CCN(C)CC4)cc3OC)nc2N1C1CCCC1
How it was run: as §1

volasertib = compound: CC[C@@H]1C(=O)N(C)c2cnc(Nc3ccc(C(=O)N[C@H]4CC[C@H](N5CCN(CC6CC6)CC5)CC4)cc3OC)nc2N1C(C)C [volasertib]
How it was run: as §1

[3] = compound: CCn1c(C(=O)N(C2CC2)C2CC2)cc2c3c(ncn3C)c(Nc3cc(C)n(C)n3)nc21
How it was run: as §1

[4] = compound: CCn1cc(-c2ccnc3[nH]c(-c4cccc(CN(C)C)c4)cc23)c(-c2ccc(NC(=O)N(C)C)cc2)n1
How it was run: as §1

[5] = compound: CN1CCC(CNc2ccc3ncc(-c4cccc(OC(F)(F)F)c4)n3n2)CC1
How it was run: as §1

saracatinib = compound: CN1CCN(CCOc2cc(OC3CCOCC3)c3c(Nc4c(Cl)ccc5c4OCO5)ncnc3c2)CC1 [saracatinib]
How it was run: as §1

sotrastaurin = compound: CN1CCN(c2nc(C3=C(c4c[nH]c5ccccc45)C(=O)NC3=O)c3ccccc3n2)CC1 [sotrastaurin]
How it was run: as §1

alvocidib = compound: CN1CC[C@H](c2c(O)cc(O)c3c(=O)cc(-c4ccccc4Cl)oc23)[C@H](O)C1 [alvocidib]
How it was run: as §1

Tubastatin A = compound: CN1CCc2c(c3ccccc3n2Cc2ccc(C(=O)NO)cc2)C1 [Tubastatin A]
How it was run: as §1

[6] = compound: CNC(=O)C1=CC=CC=C1NC2=NC(=NC=C2Cl)NC3=C(C=C(C=C3)N4CCOCC4)OC
How it was run: as §1

defactinib = compound: CNC(=O)c1ccc(Nc2ncc(C(F)(F)F)c(NCc3nccnc3N(C)S(C)(=O)=O)n2)cc1 [defactinib]
How it was run: as §1

[7] = compound: CNc1nc(-c2ccc3c(N)n[nH]c3c2)cc(N2C[C@@H](C(=O)NC3CCCCC3)CC[C@H]2C)n1
How it was run: as §1

encorafenib = compound: COC(=O)N[C@@H](C)CNc1nccc(-c2cn(C(C)C)nc2-c2cc(Cl)cc(NS(C)(=O)=O)c2F)n1 [encorafenib]
How it was run: as §1

[8] = compound: COC(=O)[C@H](CCSC)NC(=O)C1=C(C=C(C=C1)NC[C@H](CS)N)C2=CC=CC=C2
How it was run: as §1

alisertib = compound: COc1cc(Nc2ncc3c(n2)-c2ccc(Cl)cc2C(c2c(F)cccc2OC)=NC3)ccc1C(=O)O [alisertib]
How it was run: as §1

[9] = compound: COc1cc2nc(-c3cc(F)ccc3O)nc(N[C@@H]3CNC[C@H]3C(C)(C)O)c2cc1OC
How it was run: as §1

gefitinib = compound: COc1cc2ncnc(Nc3ccc(F)c(Cl)c3)c2cc1OCCCN1CCOCC1 [gefitinib]
How it was run: as §1

Chain of UniProt Q9H1K0 (Q9H1K0 whole entry, looked up): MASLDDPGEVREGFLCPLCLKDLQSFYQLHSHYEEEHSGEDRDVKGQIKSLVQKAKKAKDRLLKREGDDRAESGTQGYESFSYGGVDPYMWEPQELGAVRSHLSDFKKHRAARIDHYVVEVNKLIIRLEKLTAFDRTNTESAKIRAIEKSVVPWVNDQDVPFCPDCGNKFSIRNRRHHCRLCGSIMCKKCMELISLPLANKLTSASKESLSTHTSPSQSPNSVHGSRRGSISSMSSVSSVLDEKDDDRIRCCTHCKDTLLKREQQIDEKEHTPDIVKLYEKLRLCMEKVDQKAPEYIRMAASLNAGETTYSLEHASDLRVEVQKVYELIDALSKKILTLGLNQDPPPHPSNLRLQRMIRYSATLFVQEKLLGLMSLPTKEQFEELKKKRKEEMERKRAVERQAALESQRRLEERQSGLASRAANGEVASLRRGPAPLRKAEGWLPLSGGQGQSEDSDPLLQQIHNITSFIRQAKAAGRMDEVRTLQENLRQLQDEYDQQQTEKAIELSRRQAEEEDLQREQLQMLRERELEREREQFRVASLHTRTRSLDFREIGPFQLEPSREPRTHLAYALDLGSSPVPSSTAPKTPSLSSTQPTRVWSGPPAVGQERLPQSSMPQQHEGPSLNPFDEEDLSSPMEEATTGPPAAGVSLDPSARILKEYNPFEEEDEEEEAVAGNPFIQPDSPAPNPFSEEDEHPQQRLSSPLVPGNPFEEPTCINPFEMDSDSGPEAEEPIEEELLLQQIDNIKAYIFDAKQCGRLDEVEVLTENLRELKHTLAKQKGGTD
Chain of UniProt Q96DM3 (Q96DM3 whole entry, looked up): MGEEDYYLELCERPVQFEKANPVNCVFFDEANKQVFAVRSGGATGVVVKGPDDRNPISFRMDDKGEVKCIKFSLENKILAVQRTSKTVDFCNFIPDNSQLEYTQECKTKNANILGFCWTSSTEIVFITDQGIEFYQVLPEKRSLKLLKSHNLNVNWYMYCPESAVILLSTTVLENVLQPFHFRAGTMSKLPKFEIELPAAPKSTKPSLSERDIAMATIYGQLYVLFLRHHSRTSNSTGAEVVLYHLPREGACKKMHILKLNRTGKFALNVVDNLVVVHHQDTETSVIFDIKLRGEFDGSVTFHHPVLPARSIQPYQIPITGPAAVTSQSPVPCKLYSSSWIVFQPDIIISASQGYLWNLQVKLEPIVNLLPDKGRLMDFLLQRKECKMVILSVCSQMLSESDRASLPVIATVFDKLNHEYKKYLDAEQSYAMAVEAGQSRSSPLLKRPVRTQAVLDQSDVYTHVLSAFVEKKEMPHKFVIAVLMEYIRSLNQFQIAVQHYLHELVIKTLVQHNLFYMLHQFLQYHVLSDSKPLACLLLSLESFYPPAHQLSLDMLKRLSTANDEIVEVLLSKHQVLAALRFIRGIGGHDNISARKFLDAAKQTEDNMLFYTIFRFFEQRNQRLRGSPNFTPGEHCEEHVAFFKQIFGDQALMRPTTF
Chain of UniProt Q8NC44 (Q8NC44 whole entry, looked up): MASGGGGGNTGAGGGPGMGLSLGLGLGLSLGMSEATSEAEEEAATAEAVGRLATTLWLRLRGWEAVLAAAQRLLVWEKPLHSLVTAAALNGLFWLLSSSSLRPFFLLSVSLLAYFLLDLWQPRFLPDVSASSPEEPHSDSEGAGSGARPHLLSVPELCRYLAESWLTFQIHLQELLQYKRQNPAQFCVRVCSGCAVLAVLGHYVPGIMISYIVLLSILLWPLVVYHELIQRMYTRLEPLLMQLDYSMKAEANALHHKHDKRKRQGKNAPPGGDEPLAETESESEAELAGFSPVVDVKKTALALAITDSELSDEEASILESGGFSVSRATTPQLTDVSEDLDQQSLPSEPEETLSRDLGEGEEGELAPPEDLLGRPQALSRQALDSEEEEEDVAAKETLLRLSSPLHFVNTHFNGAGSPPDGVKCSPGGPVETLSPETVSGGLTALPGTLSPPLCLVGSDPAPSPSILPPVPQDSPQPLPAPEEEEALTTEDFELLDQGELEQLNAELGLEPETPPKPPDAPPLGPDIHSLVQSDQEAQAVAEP
Chain of UniProt Q9H0R6 (Q9H0R6 whole entry, looked up): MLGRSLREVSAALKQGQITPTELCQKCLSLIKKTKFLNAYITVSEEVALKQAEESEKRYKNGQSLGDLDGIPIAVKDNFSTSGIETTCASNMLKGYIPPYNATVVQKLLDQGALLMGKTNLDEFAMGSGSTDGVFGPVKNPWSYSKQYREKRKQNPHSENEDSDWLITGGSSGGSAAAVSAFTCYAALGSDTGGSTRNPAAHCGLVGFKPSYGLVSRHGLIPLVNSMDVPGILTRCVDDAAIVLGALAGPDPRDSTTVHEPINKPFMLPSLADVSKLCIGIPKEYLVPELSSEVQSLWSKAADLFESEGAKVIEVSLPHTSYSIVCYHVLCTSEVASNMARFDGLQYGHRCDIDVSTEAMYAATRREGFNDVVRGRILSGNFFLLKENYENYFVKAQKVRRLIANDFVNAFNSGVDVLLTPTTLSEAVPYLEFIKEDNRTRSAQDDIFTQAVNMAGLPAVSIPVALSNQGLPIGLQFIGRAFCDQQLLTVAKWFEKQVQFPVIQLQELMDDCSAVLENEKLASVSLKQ
Chain of UniProt P40937 (P40937 whole entry, looked up): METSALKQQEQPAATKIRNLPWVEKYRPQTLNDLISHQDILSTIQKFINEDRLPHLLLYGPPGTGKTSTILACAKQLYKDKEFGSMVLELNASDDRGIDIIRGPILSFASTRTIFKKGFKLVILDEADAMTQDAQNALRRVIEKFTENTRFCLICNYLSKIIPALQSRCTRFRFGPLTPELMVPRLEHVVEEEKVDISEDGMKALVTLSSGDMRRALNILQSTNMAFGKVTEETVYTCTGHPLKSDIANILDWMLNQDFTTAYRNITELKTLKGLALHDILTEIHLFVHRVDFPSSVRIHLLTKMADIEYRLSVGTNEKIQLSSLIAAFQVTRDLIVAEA
Chain of UniProt Q8TEB9 (Q8TEB9 whole entry, looked up): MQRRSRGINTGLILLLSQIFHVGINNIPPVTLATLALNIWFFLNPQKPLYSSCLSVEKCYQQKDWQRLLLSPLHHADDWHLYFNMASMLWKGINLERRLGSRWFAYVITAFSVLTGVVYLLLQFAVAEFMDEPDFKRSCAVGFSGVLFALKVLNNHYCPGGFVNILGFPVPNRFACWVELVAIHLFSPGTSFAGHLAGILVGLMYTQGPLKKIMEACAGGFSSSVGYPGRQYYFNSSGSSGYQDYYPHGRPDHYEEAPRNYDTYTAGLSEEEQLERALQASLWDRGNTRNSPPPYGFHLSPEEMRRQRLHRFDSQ
Chain of UniProt Q7L523 (Q7L523 whole entry, looked up): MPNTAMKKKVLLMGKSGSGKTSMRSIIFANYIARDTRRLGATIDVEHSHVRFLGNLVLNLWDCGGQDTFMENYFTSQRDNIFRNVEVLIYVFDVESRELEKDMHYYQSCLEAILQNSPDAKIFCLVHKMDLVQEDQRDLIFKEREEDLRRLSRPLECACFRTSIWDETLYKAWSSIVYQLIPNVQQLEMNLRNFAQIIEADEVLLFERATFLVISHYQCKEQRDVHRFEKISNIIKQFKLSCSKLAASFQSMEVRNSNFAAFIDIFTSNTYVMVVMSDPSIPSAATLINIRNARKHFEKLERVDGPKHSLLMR
Chain of UniProt P47736 (P47736 whole entry, looked up): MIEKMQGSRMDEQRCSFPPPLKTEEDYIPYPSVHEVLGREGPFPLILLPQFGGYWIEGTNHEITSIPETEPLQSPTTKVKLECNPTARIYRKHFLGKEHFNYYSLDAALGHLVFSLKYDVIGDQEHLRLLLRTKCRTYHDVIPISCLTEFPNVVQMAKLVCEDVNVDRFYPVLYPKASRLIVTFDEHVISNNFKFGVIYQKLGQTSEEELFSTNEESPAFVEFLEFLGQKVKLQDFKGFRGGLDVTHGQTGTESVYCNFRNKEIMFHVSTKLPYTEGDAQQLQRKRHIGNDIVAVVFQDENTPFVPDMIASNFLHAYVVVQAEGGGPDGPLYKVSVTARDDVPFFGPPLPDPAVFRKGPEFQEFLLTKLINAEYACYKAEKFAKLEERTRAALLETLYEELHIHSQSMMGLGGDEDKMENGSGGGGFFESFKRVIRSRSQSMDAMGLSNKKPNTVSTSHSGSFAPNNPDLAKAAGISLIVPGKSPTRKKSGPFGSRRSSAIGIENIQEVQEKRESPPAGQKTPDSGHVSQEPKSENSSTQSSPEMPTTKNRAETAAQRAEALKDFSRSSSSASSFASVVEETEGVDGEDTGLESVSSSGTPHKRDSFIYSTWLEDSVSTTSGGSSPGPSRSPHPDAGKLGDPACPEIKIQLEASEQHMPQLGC
Chain of UniProt P52756 (P52756 whole entry, looked up): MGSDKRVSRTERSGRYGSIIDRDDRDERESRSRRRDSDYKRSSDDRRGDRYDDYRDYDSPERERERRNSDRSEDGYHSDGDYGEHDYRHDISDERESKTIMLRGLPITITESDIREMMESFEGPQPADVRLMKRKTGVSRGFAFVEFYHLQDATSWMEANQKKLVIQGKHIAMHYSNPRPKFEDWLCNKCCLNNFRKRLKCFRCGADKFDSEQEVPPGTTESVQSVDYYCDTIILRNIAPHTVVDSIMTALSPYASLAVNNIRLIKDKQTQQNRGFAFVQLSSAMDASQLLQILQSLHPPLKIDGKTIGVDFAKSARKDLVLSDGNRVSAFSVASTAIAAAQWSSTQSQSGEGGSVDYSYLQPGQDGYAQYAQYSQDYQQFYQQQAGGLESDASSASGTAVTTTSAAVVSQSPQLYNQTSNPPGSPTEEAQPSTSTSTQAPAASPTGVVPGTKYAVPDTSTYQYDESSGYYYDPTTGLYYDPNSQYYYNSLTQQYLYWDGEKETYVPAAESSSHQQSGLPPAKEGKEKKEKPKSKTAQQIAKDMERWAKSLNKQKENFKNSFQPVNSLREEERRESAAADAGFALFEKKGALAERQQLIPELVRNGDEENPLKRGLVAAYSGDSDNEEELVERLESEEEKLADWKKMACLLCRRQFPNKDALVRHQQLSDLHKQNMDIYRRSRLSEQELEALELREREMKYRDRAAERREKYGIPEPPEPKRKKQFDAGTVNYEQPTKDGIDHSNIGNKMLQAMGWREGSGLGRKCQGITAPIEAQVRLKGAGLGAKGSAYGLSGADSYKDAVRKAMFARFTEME

Target	log2 fold change (vemurafenib)	log2 fold change [1]	log2 fold change (barasertib)	log2 fold change [2]	log2 fold change (volasertib)	log2 fold change [3]	log2 fold change [4]	log2 fold change [5]	log2 fold change (saracatinib)	log2 fold change (sotrastaurin)	log2 fold change (alvocidib)	log2 fold change (Tubastatin A)	log2 fold change [6]	log2 fold change (defactinib)	log2 fold change [7]	log2 fold change (encorafenib)	log2 fold change [8]	log2 fold change (alisertib)	log2 fold change [9]	log2 fold change (gefitinib)
RELN (UniProt P78509)	0.043	-0.098	0.004	0.024	-0.019	0.021	-0.024	0.152	0.035	0.02	0.026	-0.051	-0.025	0.055	-0.016	-0.009	-0.092	-0.014	0.141	0.089
RRAGA (UniProt Q7L523)	0.111	0.092	-0.004	0.014	0.042	0.139	-0.011	0.051	0.081	-0.014	-0.122	-0.687 (active)	-0.053	-0.044	-0.045	-0.032	-0.022	-0.161	0.017	0.04
QRSL1 (UniProt Q9H0R6)	0.134	0.012	0.044	-0.004	-0.057	0.008	-0.178	-0.138	-0.056	0.071	-0.028	-0.021	-0.012	-0.068	-0.051	-0.015	-0.005	0.014	0.014	-0.045
RPL28 (UniProt P46779)	0	-0.016	-0.049	-0.001	0.006	-0.017	0.278 (active)	-0.066	-0.011	-0.038	0.03	0.006	-0.009	-0.018	0.036	0.012	-0.014	0.011	-0.005	-0.058
RBM5 (UniProt P52756)	-0.021	-0.018	0.087	0.013	-0.277	0.064	0.048	-0.012	-0.039	-0.03	-0.226	-0.059	0.021	0.01	0.028	0.044	0.134	-0.035	0.182	0.18
RAP1GAP isoform 4 (UniProt P47736)	0.009	0.055	0.008	0.044	-0.075	0.003	-0.038	0.02	0.06	0.029	0.01	-0.138	0.06	0.012	-0.027	0.022	0.01	0.024	0.008	0.026
RBSN (UniProt Q9H1K0)	0.051	0.01	0.023	0.035	-0.087	0.006	-0.075	0.038	0.023	-0.019	-0.031	0.005	-0.047	0.015	-0.014	0.089	-0.048	0.019	0.015	0.059
RMC1 (UniProt Q96DM3)	0.009	0.029	0.003	0.028	-0.044	-0.02	0	0.024	0.018	-0.015	-0.041	-0.019	0.019	0.049	-0.019	0.012	-0.023	0	-0.001	0.005
RHBDD1 (UniProt Q8TEB9)	0.105	-0.08	-0.05	-0.16	-0.074		0.016	-0.029			-0.018			0.024		0.063	0.054		0.02	
RETREG2 (UniProt Q8NC44)	0.037	-0.036	0.033	-0.009	0.09	-0.086	-0.261	0.014		0.112	-0.069	-0.025	0	-0.12		-0.002	-0.096	-0.029	-0.007	-0.058
RAP1B (UniProt F5GZG1)	0.025	-0.069	0.043	-0.013	-0.015		0.471	0.041	0.094	-0.038	-0.118		0.01	-0.05	-0.104	0.056	0.124	0.059	0.002	0.071
RFC5 (UniProt P40937)	0.034	-0.003	-0.017	-0.039	-0.079	0.022	0.137	0.005	0.008	0.043	0.004	-0.203	0.003	0.008	-0.004	0.051	0.148	-0.006	-0.003	0
